# Article PMC7862700, “An all-to-all approach to the identification of sequence-specific readers for epigenetic DNA modifications on cytosine”
# What was measured:
# Test in all cases: DAPPL (digital affinity profiling via proximity ligation, sequencing); 10 mM Tris-HCl pH 7.5, 50 mM NaCl, 1 mM DTT, 4% glycerol, room temperature, 30 min; GST-TFs on glutathione beads, 16-mer random dsDNA library, 0.1% formaldehyde crosslink after washing; high values mean tight binding
# Details in all cases: protein: recombinant; tags: N-terminal GST; dsDNA, one strand shown
# ETV5 = ETV5 (Homo sapiens, UniProt P41161 1-510)
# Summary of the method: (§1)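 After expression in yeast as GST fusions, human transcription factors were bound to glutathione beads, DNA-barcoded and mixed with a tag-only sample. The pools were incubated with 200 nmole of a 16-mer random double-stranded DNA library in Tris/NaCl/DTT/glycerol buffer (30 min, room temperature), washed and crosslinked with 0.1% formaldehyde. Proximity ligation with BsaI/T4 ligase ran for 1 h at 37 °C, before PCR amplification and sequencing on an Illumina NextSeq500. Binding signal is a hexamer's read frequency for a factor divided by its frequency for the tag-only sample.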
# SPIC = target: T1, SPIC (Homo sapiens, UniProt Q8N5J4 1-248)
# T1 sequence: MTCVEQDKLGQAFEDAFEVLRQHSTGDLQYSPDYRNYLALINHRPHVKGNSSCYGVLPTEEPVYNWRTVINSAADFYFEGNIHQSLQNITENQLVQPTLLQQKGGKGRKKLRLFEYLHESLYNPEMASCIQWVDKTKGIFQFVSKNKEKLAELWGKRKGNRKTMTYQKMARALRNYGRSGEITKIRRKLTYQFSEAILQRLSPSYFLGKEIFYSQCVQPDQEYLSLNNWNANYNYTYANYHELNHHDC
# Summary of the method: as §1
# ELF4 = ELF4 (Homo sapiens, UniProt Q99607 1-663)
# Summary of the method: as §1
# ETV1 = ETV1 (Homo sapiens, UniProt P50549 1-477)
# Summary of the method: as §1
# ERF = target: T2, ERF (Homo sapiens, UniProt P50548 1-548)
# T2 sequence: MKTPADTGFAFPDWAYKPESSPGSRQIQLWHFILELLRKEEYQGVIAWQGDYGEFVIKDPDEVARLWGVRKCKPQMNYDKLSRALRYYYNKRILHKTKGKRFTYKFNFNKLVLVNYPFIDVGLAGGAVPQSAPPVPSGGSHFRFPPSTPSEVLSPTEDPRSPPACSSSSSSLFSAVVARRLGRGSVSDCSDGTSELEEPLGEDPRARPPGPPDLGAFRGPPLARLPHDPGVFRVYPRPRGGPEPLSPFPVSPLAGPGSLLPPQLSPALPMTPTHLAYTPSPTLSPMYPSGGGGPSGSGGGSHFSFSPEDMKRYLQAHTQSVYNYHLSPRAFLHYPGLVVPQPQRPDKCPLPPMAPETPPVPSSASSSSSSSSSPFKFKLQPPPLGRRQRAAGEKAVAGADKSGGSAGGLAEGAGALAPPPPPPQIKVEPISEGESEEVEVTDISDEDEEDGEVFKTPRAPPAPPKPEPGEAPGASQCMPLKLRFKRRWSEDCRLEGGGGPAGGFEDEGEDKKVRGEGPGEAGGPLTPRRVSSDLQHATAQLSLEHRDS
# Summary of the method: as §1
# ETV3L = target: T3, ETV3L (Homo sapiens, UniProt Q6ZN32 1-361)
# T3 sequence: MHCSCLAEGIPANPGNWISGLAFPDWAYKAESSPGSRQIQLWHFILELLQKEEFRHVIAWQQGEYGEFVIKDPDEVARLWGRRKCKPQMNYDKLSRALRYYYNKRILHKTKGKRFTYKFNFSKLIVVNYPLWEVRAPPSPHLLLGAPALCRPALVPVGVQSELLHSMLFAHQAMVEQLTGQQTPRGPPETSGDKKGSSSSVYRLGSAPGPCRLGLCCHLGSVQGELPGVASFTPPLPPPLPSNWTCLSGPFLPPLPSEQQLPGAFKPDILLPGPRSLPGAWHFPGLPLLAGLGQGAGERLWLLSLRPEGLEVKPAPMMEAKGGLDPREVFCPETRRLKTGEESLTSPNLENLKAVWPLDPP
# Summary of the method: as §1
# ETS2 = target: T4, ETS2 (Homo sapiens, UniProt P15036 1-469)
# T4 sequence: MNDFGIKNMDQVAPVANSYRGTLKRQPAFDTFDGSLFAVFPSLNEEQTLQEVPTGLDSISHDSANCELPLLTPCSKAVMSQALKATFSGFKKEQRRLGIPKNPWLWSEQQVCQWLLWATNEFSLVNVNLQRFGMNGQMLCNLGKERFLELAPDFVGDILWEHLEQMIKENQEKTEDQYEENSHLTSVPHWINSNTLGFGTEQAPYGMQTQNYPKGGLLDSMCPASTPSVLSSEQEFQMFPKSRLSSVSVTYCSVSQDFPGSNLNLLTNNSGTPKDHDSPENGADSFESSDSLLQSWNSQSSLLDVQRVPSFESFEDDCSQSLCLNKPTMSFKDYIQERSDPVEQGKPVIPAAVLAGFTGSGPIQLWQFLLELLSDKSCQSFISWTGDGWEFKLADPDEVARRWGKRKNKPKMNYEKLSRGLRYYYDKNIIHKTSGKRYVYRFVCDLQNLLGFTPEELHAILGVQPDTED
# Summary of the method: as §1
# SPDEF = target: T5, SPDEF (Homo sapiens, UniProt O95238 1-335)
# T5 sequence: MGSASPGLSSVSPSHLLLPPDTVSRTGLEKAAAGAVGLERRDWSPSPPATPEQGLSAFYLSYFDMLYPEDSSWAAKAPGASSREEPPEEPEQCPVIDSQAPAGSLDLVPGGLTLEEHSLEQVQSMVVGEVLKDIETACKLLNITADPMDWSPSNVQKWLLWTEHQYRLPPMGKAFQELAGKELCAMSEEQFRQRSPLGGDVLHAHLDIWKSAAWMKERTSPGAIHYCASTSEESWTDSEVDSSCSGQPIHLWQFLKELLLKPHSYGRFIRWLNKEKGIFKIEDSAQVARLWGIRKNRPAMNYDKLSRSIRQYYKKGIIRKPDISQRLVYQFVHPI
# Summary of the method: as §1
# ETV3 = target: T6, ETV3 (Homo sapiens, UniProt P41162-2 1-143)
# T6 sequence: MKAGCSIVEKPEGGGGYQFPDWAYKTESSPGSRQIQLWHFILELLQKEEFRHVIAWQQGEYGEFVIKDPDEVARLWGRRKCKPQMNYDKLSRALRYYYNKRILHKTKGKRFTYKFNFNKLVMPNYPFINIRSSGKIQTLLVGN
# Summary of the method: as §1
# ETV6 = ETV6 (Homo sapiens, UniProt P41212 1-452)
# Summary of the method: as §1
# ETV5, sequence (P41161 whole entry, the tested form may be a part): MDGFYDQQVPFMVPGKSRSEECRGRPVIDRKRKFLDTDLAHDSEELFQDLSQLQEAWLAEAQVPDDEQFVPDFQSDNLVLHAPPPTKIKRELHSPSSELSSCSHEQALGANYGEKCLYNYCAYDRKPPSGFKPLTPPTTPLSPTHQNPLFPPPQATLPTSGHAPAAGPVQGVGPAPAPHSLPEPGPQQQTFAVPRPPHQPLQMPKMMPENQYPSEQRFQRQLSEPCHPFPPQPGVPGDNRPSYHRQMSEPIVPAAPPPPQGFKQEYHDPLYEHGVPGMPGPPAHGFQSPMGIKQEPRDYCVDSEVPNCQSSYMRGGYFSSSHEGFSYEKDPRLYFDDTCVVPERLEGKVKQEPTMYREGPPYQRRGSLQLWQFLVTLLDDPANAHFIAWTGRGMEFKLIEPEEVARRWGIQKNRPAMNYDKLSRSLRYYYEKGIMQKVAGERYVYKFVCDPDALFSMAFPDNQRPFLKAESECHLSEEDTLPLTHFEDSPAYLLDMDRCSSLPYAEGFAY
# ETV1, sequence (P50549 whole entry): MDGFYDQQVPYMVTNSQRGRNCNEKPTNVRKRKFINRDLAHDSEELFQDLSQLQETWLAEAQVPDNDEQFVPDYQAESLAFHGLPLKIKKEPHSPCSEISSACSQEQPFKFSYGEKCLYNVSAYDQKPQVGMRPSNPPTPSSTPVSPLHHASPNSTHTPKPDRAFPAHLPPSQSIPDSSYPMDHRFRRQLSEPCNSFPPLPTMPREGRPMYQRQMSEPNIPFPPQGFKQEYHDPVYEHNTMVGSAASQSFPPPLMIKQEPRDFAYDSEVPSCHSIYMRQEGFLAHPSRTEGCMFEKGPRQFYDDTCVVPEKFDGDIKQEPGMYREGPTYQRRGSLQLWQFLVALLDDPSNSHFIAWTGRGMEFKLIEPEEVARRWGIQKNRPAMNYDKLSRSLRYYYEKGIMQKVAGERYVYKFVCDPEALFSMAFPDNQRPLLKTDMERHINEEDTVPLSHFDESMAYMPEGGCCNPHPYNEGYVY
# ELF4, sequence (Q99607 whole entry): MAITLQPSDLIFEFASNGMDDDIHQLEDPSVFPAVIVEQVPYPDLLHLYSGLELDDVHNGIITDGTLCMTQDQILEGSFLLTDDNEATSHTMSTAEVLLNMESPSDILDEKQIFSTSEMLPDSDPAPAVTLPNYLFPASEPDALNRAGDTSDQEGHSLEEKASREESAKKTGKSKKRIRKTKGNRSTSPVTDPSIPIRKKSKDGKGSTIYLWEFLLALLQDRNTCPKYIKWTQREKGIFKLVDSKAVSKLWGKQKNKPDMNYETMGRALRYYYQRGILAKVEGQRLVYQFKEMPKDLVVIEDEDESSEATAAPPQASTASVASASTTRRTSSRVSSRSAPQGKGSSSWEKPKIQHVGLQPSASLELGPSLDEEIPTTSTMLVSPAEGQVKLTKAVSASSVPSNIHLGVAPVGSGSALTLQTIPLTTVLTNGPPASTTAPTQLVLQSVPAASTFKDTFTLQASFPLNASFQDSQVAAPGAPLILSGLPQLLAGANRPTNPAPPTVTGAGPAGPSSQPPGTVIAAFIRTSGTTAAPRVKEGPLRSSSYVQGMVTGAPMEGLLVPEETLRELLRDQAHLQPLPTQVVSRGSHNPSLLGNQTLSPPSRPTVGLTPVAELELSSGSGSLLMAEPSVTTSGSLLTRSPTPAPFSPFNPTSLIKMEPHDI
# ETV6, sequence (P41212 whole entry): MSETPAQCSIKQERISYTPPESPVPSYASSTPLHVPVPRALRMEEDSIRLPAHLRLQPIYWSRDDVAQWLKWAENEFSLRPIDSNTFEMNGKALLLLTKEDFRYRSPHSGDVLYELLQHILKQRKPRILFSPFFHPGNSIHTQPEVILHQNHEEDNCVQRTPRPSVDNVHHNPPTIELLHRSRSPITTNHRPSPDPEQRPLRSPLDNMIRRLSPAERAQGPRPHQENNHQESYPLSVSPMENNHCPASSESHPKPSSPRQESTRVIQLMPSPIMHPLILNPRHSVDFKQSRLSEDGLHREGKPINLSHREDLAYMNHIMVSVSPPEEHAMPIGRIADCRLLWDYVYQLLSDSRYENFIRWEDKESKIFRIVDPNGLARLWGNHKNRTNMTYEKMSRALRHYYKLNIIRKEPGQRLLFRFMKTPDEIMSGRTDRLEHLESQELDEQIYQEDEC
sequence,measurement,setting,value
TGGACC,binding signal,ETV5,"1.05 fold enrichment (6-mer frequency, TF over GST control)"
same,binding signal,SPIC,"1.16 fold enrichment (6-mer frequency, TF over GST control)"
same,binding signal,ELF4,"1.06 fold enrichment (6-mer frequency, TF over GST control)"
same,binding signal,ETV1,"1.08 fold enrichment (6-mer frequency, TF over GST control)"
same,binding signal,ERF,"1.11 fold enrichment (6-mer frequency, TF over GST control)"
same,binding signal,ETV3L,"1.13 fold enrichment (6-mer frequency, TF over GST control)"
same,binding signal,ETS2,"1.04 fold enrichment (6-mer frequency, TF over GST control)"
same,binding signal,SPDEF,"1.05 fold enrichment (6-mer frequency, TF over GST control)"
same,binding signal,ETV3,"1.04 fold enrichment (6-mer frequency, TF over GST control)"
same,binding signal,ETV6,"1.08 fold enrichment (6-mer frequency, TF over GST control)"
